The source of these data is PubChem BioAssay AID1259418 (Broad Institute, 2018).

Structures are written as SMILES. About 840 (25%) of roughly 3,400 compounds were called active. About 11% were inconclusive and are not listed. Not all results are given here. Potency and affinity values are given separately. Values without a mark were called inactive.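 How the source made its calls: active means fitted half-maximal concentration of signal decrease at or below twice the sample's top tested concentration; inconclusive means flat curve between -70 and -30 percent, or poor fit; inactive means flat within 30 percent, signal rise, or potency above limit.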

The nature of the assay: inhibitors of Toxoplasma growth in IFN-γ-primed HeLa – cell-based, ME49Luc, luciferase, 72 h, dose response (AID 1259418). Particulars: T. gondii ME49Luc in IFN-y HeLa, stronger effect = lower value, -100% = high-dose IFN-γ control wells; at 19.5 µM unless noted.
As to `COc1ccc(Cl)cc1NC(=O)N1CCc2nc(-c3ccccc3)sc2C1`, the max activity is -14.8% [at 0.35 µM]. Turning to `CN(Cc1ccccn1)C(=O)C1=NOC2(CCN(S(=O)(=O)c3cccc(F)c3)C2)C1` (configuration not stated), the max activity was 23.5% [at 10 µM]. Turning to `Cc1ccc(-c2coc(-c3ccc(NC(=O)Nc4ccc(F)c(Cl)c4)cc3)n2)cc1`, the max activity was 49.3%. As for `CCc1c(C)sc2c1CCN(Cc1nc(-c3ccc(C(C)C)cc3)oc1C)C2c1ccccc1` (configuration not stated), the max activity is 9.71%. Consider `Cc1ccccc1C(=O)Nc1cnc(N2CCC(C(N)=O)(N3CCCCC3)CC2)c(C(=O)O)c1`, for which the max activity was -6.96% [at 1.35 µM]. In the case of `CCc1ccc(S(=O)(=O)N2CCC3(CC2)NCCN=C3NCc2ccc(Cl)cc2)cc1`, the max activity is 17.4% [at 10 µM]. The result for `CC(C)Cc1ccc(S(=O)(=O)N2CCC3(CC2)NCCN=C3NCc2cccc(F)c2)cc1` reads 16.8% [at 10 µM]; that for `CCc1ccc(S(=O)(=O)N2CCC3(CC2)NCCN=C3NCc2cc(F)cc(F)c2)cc1`, 16.8%; that for `Cc1cnn(C(C)C(=O)N2CCc3[nH]nc(-c4ccc(F)c(F)c4)c3C2)c1` (configuration not stated), 11.2%. `Cc1ccc(-c2coc(-c3ccc(NC(=O)Nc4ccccc4Cl)cc3)n2)cc1`: the max activity was 13.9% [at 0.16 µM].

In the case of `COC(=O)C1CCN(S(=O)(=O)c2cc3c4c(c2)CCC(=O)N4CCC3)CC1`, the max activity was 9.1% [at 1.35 µM]. As for `CCOc1ccc(-c2nc3c(s2)CN(S(=O)(=O)c2cc(C)cc(C)c2)CC3)cc1`, the figure is -12.1% [at 2.6 µM]. As for `COc1ccc(-c2nc(NCc3cccc(Cl)c3)c3ccccc3n2)cc1`, the figure is -12% [at 0.35 µM]. Take `CCc1c(C)sc2c1CCN(Cc1nc(-c3ccc(Cl)cc3)oc1C)C2c1ccccc1` (configuration not stated): the max activity is 38.9% [at 10 µM]. For `CCc1ccccc1NC(=O)N1CCc2nc(-c3ccc(C)cc3)sc2C1`, the max activity was -16.8%. Turning to `Clc1ccc(-c2nc(N3CCN(Cc4ccc5c(c4)OCO5)CC3)c3ccccc3n2)cc1`, the max activity was 21.6% [at 2.6 µM]. Turning to `O=C(Nc1ccc(Cl)cc1)Nc1ccc(-c2nc(-c3ccccc3)co2)cc1`, the max activity was -18.8% [at 2.6 µM].

For the molecule `COc1ccc(-c2nc(CN(c3ccc(OC)cc3)S(=O)(=O)c3ccc(C)cc3)c(C)o2)cc1`, the max activity is -10.7% [at 0.16 µM]. For the molecule `COc1ccc(-c2nc(CN(c3ccc(OC)cc3)S(=O)(=O)c3ccc(OC)cc3)c(C)o2)cc1`, the max activity was 16.7% [at 5 µM]. On to `Cc1oc(-c2ccccc2)nc1CN(c1ccccc1)S(=O)(=O)c1ccccc1`, for which the max activity was 6.75% [at 2.6 µM].

As for `COc1ccc(N(Cc2nc(-c3ccc(C)cc3)oc2C)S(=O)(=O)c2ccc(OC)cc2)cc1`, the max activity is 6.72% [at 1.35 µM]. For `Cc1oc(-c2ccc(OC(C)C)cc2)nc1CN(c1ccccc1)S(=O)(=O)c1ccccc1`, the max activity was 5.29%.

For the molecule `COc1ccc(-c2nc(CN(c3ccc(OC)cc3)S(=O)(=O)c3ccccc3)c(C)o2)cc1`, the max activity was 21.2% [at 5 µM].

With `COc1ccc(S(=O)(=O)N2CCC[C@@H]2C(=O)NCCc2csc(C)n2)cc1`, the max activity was -6.98% [at 5 µM]. On to `CCc1ccccc1NC(=O)COc1nc(C)nc2ccccc12`, for which the max activity was -12.9% [at 2.6 µM]. `COCCNC(=O)C1(C)CCC(=O)N1CCc1c[nH]c2ccccc12` (configuration not stated): the max activity was 3.62%. For the molecule `O=C(CC1N=C2c3ccccc3N=C(SCc3cccc(F)c3)N2C1=O)NCc1ccc2c(c1)OCO2` (configuration not stated), the max activity was 67.4%. For the molecule `Cc1cccc(CN2CCC3(CC2)N=C(c2cccc(F)c2)C(=O)N3)c1`, the max activity was -7.22%. Take `Cc1cccc(-c2noc(-c3nnn(Cc4nc(-c5cccc(Cl)c5)oc4C)c3C)n2)c1`: the max activity was 60.4%.

Consider `CCN1CC(C(=O)O)CN2CCN(C(=O)c3ccncc3F)CC2C1` (configuration not stated), for which the max activity is 5.55%. In the case of `COc1ccc(-c2nc(Nc3ccc(C(C)C)cc3)c3ccccc3n2)cc1`, the max activity was 12% [at 5 µM]. The result for `O=C(NCCc1csc(-c2ccccc2)n1)[C@H]1CSCN1C(=O)c1cccc(F)c1` reads -24.5%; that for `O=C(NCCc1csc(-c2ccccc2)n1)[C@H]1CCCN1C(=O)c1ccco1`, -10.6% [at 0.16 µM]; that for `COc1ccccc1-c1ccc2c(c1)[C@H]1[C@H](CCN1Cc1ccccc1F)[C@@H](CO)N2`, 11.2% [at 1.2 µM].

In the case of `Cc1ccc(S(=O)(=O)N2CC[C@@H]3[C@H]2c2cc(-c4cccc(C(=O)N(C)C)c4)ccc2N[C@@H]3CO)cc1`, the max activity was 21.6% [at 10 µM]. With `O=C(Cc1ccccc1)N1CC[C@H]2[C@H](CO)Nc3ccc(C4=CCCCC4)cc3[C@H]21`, the max activity was 30.4% [at 10 µM]. As to `CN(C)C(=O)c1cccc(-c2ccc3c(c2)[C@H]2[C@H](CCN2C(=O)Cc2ccccc2)[C@@H](CO)N3)c1`, the max activity is 24.7% [at 5 µM]. Regarding `CCOc1ccc(C(=O)N2CCC3(CC2)Nc2cc(F)ccc2-n2cccc23)cc1`, the max activity was -6.53% [at 5 µM].

For the molecule `Cc1cccc(OCC(=O)N2CCC3(CC2)Nc2ccc(C)c(C)c2-n2cccc23)c1`, the max activity was 8.26% [at 0.16 µM].

In the case of `O=C(COc1ccc(Cl)cc1)N1CCC2(CC1)Nc1cc(F)ccc1-n1cccc12`, the max activity was 9.43% [at 0.16 µM]. Take `O=C(COc1ccccc1)N1CCC2(CC1)Nc1ccc(Cl)cc1-n1cccc12`: the max activity was 8.01% [at 0.35 µM]. Turning to `O=C(COc1ccc(Cl)cc1)N1CCC2(CC1)Nc1ccc(Cl)cc1-n1cccc12`, the max activity is 3.74% [at 0.68 µM].

For the molecule `Cc1nc2ccccc2n1CC(O)Cn1c2ccccc2c2ccccc21` (configuration not stated), the max activity was 28.9%. The result for `CCOc1ccc(NC(=O)Nc2ccc(-c3nc(-c4ccc(C)cc4C)co3)cc2)cc1` reads 21.2% [at 0.16 µM]; that for `CCc1ccc2c(c1)cc(S(=O)(=O)c1ccccc1)c(=O)n2CC(=O)NC1CCCCC1`, -12.7% [at 1.35 µM]; that for `COc1ccccc1NC(=O)N1CCCCN2[C@H](CO)[C@@H](c3ccc(-c4cccc(C#N)c4)cc3)[C@H]2C1`, 24.8% [at 10 µM]. Take `N#Cc1cccc(-c2ccc([C@H]3[C@H]4CN(Cc5ccccc5F)CCCCN4[C@H]3CO)cc2)c1`: the max activity was 26.6% [at 10 µM].
